From PubChem BioAssay (NCI)
This is part of a sample that, as a whole, favours compounds with a hit. Of some 83,000 tested, about 20% had one in any assay.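 Growth was measured after 48 h exposure to one concentration of compound in 96-well plates. Values under 10 count as active.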 Active and inactive are the calls of the source.

What follows are molecules tested on MDA-MB-468 breast (assay: NCI-60 one-dose screen, 48 h (100 = growth as untreated, 0 = no growth, -100 = all killed)). Conditions: 10 µM unless noted.
With `Cc1cc(NS(=O)(=O)c2ccc(NC(=O)COc3ccc(-c4cc5ccccc5[nH]4)cc3)cc2)no1` the growth was -0.467% (active). In the case of `CN(Cc1ccccc1)Cc1ccccc1`, the growth is reported as 92.1% (inactive). In the case of `COc1ccc(-n2nc(C(=O)NCC(=O)O)nc2-c2ccccc2)cc1`, the growth is reported as 115% (inactive). For `CCCCCCCCCCCC(c1ccccc1)[N+](C)(C)C` (stereo not given), the growth was -45.6% (active). With `C=CC(=O)Nc1cccc(-c2nc(SC)nc(NCc3ccccc3)c2C#N)c1` the growth was 52.1% (inactive). `COc1ccc2nc3cc(Cl)ccc3c(N3CCN(c4ccnc(N5CCN(C)CC5)n4)CC3)c2c1` was tested, and the growth was -51.9% (active). In the case of `N#Cc1c(-c2ccc(C(F)(F)F)cc2)cc(N2CC(O)C2)n2c1nc1ccccc12`, the growth is reported as 67.1% (inactive). For `COc1ccc2nc3cc([N+](=O)[O-])ccc3c(NNc3ccccc3)c2c1`, the growth was 58.3% (inactive). With `CCOC(=O)C1=C(C)Nc2nc3ccccc3n2C1c1ccccc1` (stereo not given) the growth was 85.6% (inactive). With `OCCNC(=S)Nc1ccc(-c2nc(N3C[C@H]4CC[C@@H](C3)O4)c3cccn3n2)cc1` the growth was -24.6% (active). `C=CCN1C(=O)c2cccc3c(-c4ccc5c(c4)ncn5C4CCCCC4)ccc(c23)C1=O` was tested, and the growth was 34.6% (inactive). `O=C(CC(CC(=O)c1ccccc1)c1ccccc1O)c1ccccc1` was tested, and the growth was 100% (inactive). For `COc1ccc(C(=S)c2cc(OC)c(OC)c(OC)c2)cc1OC(=O)CCl`, the growth was 47.5% (inactive). `N#C/C(=C\c1ccc(Cl)cc1Cl)C(=O)Nc1ncc(Cc2ccc(Cl)c(Cl)c2)s1` was tested, and the growth was 88.6% (inactive). `O=S(=O)(NCCCNc1cc(-c2cn(-c3ccccc3)nc2-c2cccc(O)c2)ccn1)c1ccc(Cl)cc1` was tested, and the growth was -15.9% (active). For `O=C(c1ccc(-c2ccccc2)cc1)c1ccc([N+](=O)[O-])cc1`, the growth was 108% (inactive). In the case of `CC(=O)OCCOc1cc(Cl)c(Cl)cc1Cl`, the growth is reported as 93.9% (inactive). `Clc1ccc(C(Cn2ccnc2)OCc2ccsc2Cl)c(Cl)c1` (stereo not given) was tested, and the growth was 9.75% (active). With `COc1ccc(Cn2cc3c(c2-c2ccccc2)CCCc2cnoc2-3)cc1[N+](=O)[O-]` the growth was 40.4% (inactive). In the case of `COC(=O)[C@H]1CCCN1C(=O)[C@H]1CCCN1C(=O)[C@H](Cc1c[nH]c2ccccc12)NC(=S)Nc1cc(C(F)(F)F)cc(C(F)(F)F)c1`, the growth is reported as 61% (inactive). In the case of `COc1ccc(-c2cn3ccnc3c(-c3ccc4ncn(C5CCCCC5)c4c3)n2)cc1`, the growth is reported as 2.59% (active). For `O=S=Nc1ccc([N+](=O)[O-])cc1`, the growth was 103% (inactive). In the case of `O=C(CSc1nnc(-c2ccc3nc(-c4ccccc4)[nH]c3c2)o1)Nc1ccc(C(=O)/C=C/c2ccccc2)cc1`, the growth is reported as 112% (inactive). `O=C(Cn1cc(CN2C(=O)c3ccccc3S2(=O)=O)nn1)Nc1ccc([N+](=O)[O-])cc1Cl` was tested, and the growth was 103% (inactive). For `CNC(=O)c1cc(Oc2ccc3c(c2)sc2nc(-c4ccc(NC(=O)[C@@H](NC(=O)OC)C(C)C)cc4)cn23)ccn1`, the growth was 28.4% (inactive). `COc1ccc(-c2nc(C#N)c(NCC(c3ccco3)N3CCCC3)o2)cc1` (stereo not given) was tested, and the growth was 49.2% (inactive). With `C#C[C@]1(O)CC[C@H]2[C@@H]3CC=C4c5sc(Nc6cc(Cl)ccc6OC)nc5CC[C@]4(C)[C@H]3CC[C@@]21C` the growth was 4.64% (active). For `COc1cc2c(c(O)c1Cl)C(=O)c1c(O)cc(C[C@H](C)O)cc1[C@H]2[C@H]1c2cc(C[C@H](C)O)cc(O)c2C(=O)c2c1cc(OC)c(Cl)c2O`, the growth was -14.6% (active). For `Brc1ccccc1Cn1c(-c2cncs2)nc2ccccc21`, the growth was 61.8% (inactive). For `CNC(=O)Nc1ccc(Nc2cc(-c3ccc(-n4cccn4)cc3)[nH]n2)c(C)c1`, the growth was 96.3% (inactive). In the case of `O=C1c2cc(Cl)ccc2S(=O)(=O)c2c(NCCCNCCO)nc3ccccc3c21`, the growth is reported as -14.1% (active). For `COc1cc(-c2nc3sccn3c2-c2ccnc(S(C)(=O)=O)n2)ccc1F`, the growth was 72.3% (inactive). With `C=C(C)C(=O)Nc1ccc(NC(C)C)cc1` the growth was 111% (inactive). `O=S(=O)(O)c1ccc(Cl)c(Cl)c1` was tested, and the growth was 115% (inactive). In the case of `Cc1ccc(=O)n(-c2ccc(Br)cc2F)c1`, the growth is reported as 102% (inactive). `CCN(CCNc1ccc(C)c2sc3ccccc3c(=O)c12)CC(C)(C)O` was tested, and the growth was 26% (inactive). `CN1CC[C@@H]2[C@@]3(C)CC[C@H](O)C(C)(C)[C@@H]3CC[C@@]2(C)[C@]2(C)CC[C@@]3(CO)CCC(C)(C)C[C@@H]3C12` (stereo not given in full) was tested, and the growth was 62% (inactive). In the case of `Cc1cc(=O)oc2cc(O)cc(O)c12`, the growth is reported as 103% (inactive). For `CC[C@@]1(O)C(=O)OCc2c1cc1n(c2=O)Cc2cc3c(CN(C)C)c(O)ccc3nc2-1`, the growth was -58.2% (active). `Cc1ccc(N=Nc2ccccc2)cc1` was tested, and the growth was 95.2% (inactive).
